Source: PubChem (Center for Chemical Genomics, University of Michigan)
Dicer inh = inhibitors of Dicer pre-microRNA processing, primary screen, biochemical, cat-ELCCA, chemiluminescence; AID 1347074, 2019; z-score at 25 µM; Endoribonuclease Dicer (Homo sapiens), Q9UPY3; 6% of 47,000 active; cat-ELCCA pre-miR-21 Dicer processing; hits give high values; in the data active = z-score above about 3, passing the limit was not always enough;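 note: higher signal means more uncleaved substrate so more Dicer inhibition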
Hits are given with their value; 0 = inactive. This excerpt belongs to a sample that is enriched for hits.

SMILES	Dicer inh
Cc1nnc(NC(=O)CSc2nncn2C)s1	0
Cc1ccc(-c2cc(-c3ccccc3)c(C#N)c(N)n2)cc1	0
Cc1ccc(-c2nnc(SCC(=O)c3c(C)[nH]c4ccccc34)o2)cc1	0
O=C1CC(c2cccc(Cl)c2)Cc2nc(N3CCc4ccccc43)ncc21 (centres undefined)	0
CC(=O)NC(=N/N=C(\C)c1ccc(Br)cc1)NC(C)=O	0
C=CCN(C#N)c1nc(NC(C)C)nc(NC(C)C)n1	6.5
COc1cc(C2Nc3cccc4cccc(c34)N2)ccc1O	3.6
CCCCNC(=O)c1cc2cccc([N+](=O)[O-])c2[nH]1	0
Cc1cc2n(n1)C(c1ccc(N3CCOCC3)cc1)Nc1ccccc1-2 (centres undefined)	0
COc1ccccc1Nc1nc(N)nc(CN2CCCCC2)n1	5.3
CN(C)c1ccc(NS(=O)(=O)c2ccc(-c3csnn3)cc2)cc1	7
Cc1ccc(S(=O)(=O)NC(=O)NC2Cc3ccccc3C2)cc1	0
Cc1c2cnn(C)c(=O)c2c(C)n1Cc1cccs1	0
CC(C)(C)OC(=O)NCCNC(=O)Nc1ccccc1C(F)(F)F	0
Oc1ccccc1/C=N/c1ccnn1-c1ccccc1	0
CCOC(=O)c1c(-c2ccc(C)cn2)csc1N	0
Cc1nc(Nc2ncc3c(n2)CC(C)CC3=O)nc2ccccc12 (centres undefined)	0
COc1ccccc1C1CCN(S(=O)(=O)c2ccc(Br)cc2OC)CC1	0
Cn1cnc2nc(SCC(=O)O)nc(N)c21	0
CC1=CC(C)C2(CO)COC(c3ccc(O)cc3)C1C2C (centres undefined)	3.9
NN/C(=N\S(=O)(=O)c1ccc(-n2nc(C(F)(F)F)cc2-c2cccs2)cc1)N1CCCC1	0
Cc1ccc(-n2c(C(C)(C)C)cs/c2=N/c2ccccn2)cc1C	0
COCCN1C(=O)C(=O)/C(=C(\O)c2ccc(OC)c(C)c2)C12C(=O)N(C)c1ccccc12 (centres undefined)	3.2
COCCOC(=O)C1=C(C)NC2=C(C(=O)CCC2)C1c1ccc(Cl)cc1 (centres undefined)	0
O=C(NCCCN1CCN(Cc2ccccc2)CC1)c1cn2cc(C(F)(F)F)cc(Cl)c2n1	0
SMILES	Dicer inh
Cc1ccc2ccc(C(Nc3ccccn3)c3ccc(Br)cc3)c(O)c2n1 (centres undefined)	5.7
COc1ccc(Cc2nnc(Nc3ccc(C)cc3)o2)cc1OC	0
COc1c(Cl)cc(Cl)c(OC)c1C(=O)NC(=O)Nc1c(C)cc(Br)cc1C	0
O=C(/C=C/Nc1cccc(Cl)c1)c1ccc(Cl)cc1	0
C=CCN1C(=O)C2(/C(=C(/O)c3ccc(C)c(F)c3)C(=O)C(=O)N2CCCOC)c2ccccc21 (centres undefined)	0
CN(C)S(=O)(=O)c1cc(C(=O)O)c(N2CCOCC2)cc1Cl	0
COc1ccc(-c2nc3sc4c(c3c(=O)[nH]2)CCCC4)cc1OC	5.1
Cc1ccc(S(=O)(=O)Nc2cc(C)ccc2C)cc1	0
CCCCNc1c([N+](=O)[O-])c(=O)sc2ccccc12	7
COC(=O)c1sc(-c2ccc(Cl)cc2)cc1NC(=O)C(F)(F)F	0
Cc1ccc(/C(O)=C/C(=O)C(=O)NNC(=O)c2cc(C)nc3ccccc23)cc1	3.2
COc1ccc(-c2nnc(SCC(=O)OC(C)C)o2)cc1	3.09
Cc1nc2ccc(Cc3ccc4nc(C)[nH]c4c3)cc2[nH]1	5
CN(C)c1ccc(Nc2nc(-c3cccs3)cs2)cc1	0
OC1(c2ccc(Cl)cc2)CCN(Cc2cn[nH]c2-c2ccc(F)cc2)CC1	0
O=[N+]([O-])c1cccc(N=C2c3ccccc3CN2c2cccc([N+](=O)[O-])c2)c1	0
Cn1nc([N+](=O)[O-])nc1Sc1nnc(-c2ccccc2Br)o1	0
OC(COC1=NCNc2cc(Cl)ccc21)c1ccc2c(c1)OCCCO2 (centres undefined)	0
CCn1c2ccccc2c2nnc(SCC(=O)c3ccccc3)nc21	0
CCOc1ccc(C2Nc3c(C)cccc3-c3cc(C)nn32)cc1 (centres undefined)	0
CC(C)OC(=O)CSc1nnc(-c2ccccc2Cl)o1	0
CCOC(=O)NNC(=S)Nc1cccc(C(F)(F)F)c1	0
CC12CN3CC(C)(CN(C1)C3c1ccc(O)c(O)c1)C2=O (centres undefined)	0
COc1ccc(C2C3=C(CC(C)(C)CC3=O)Nc3ccc4ccccc4c32)cc1OC (centres undefined)	0
Fc1c(F)c(Oc2ccccc2)c(F)c(F)c1Oc1ccccc1	0
CC(C)(C)N1CN=C(SCc2ccc(Cl)cc2)NC1	0
O=C(CSc1nnnn1-c1ccccc1)N1CCN(S(=O)(=O)c2ccccc2)C1	0
CSc1ccccc1Cn1c(=O)c2[nH]cnc2n(-c2ccccc2C)c1=O	0
COc1ccc(/C=N/NS(=O)(=O)c2ccc(Cl)cc2)cc1OC	3.5
O=C(CSc1nc2ccccc2nc1N1CCOCC1)N1CCN(C2CCCCC2)CC1	0
